Sm TGR inh = blocks Schistosoma mansoni thioredoxin glutathione reductase; Q962Y6; purified TGR, DTNB reduction, TNB absorbance 405 nm; Potency, µM (series often up to 114 µM), most hits filed as inhibitors; 360,000 compounds, 3% hits; also: nearly all actives have a fitted effect of over 60% in size
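First, TGR (20 nM dispensed) and NADPH were mixed with compound. Second, a 15 min room-temperature incubation followed. Third, further NADPH and then DTNB were added to start the reaction. Finally, TNB absorbance was monitored kinetically.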
Giardia FBPA inh = Giardia lamblia aldolase inhibition | 290,000 compounds, 0.71% hits | Potency, µM (highest dose often 59.6 µM), most hits filed as inhibitors | A8B2U2 | purified Giardia FBPA | AID 2451; also: nearly all actives have a fitted effect of over 55% in size
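Giardia FBPA (40 nM reagent) was preincubated 10 min at RT with compound (up to 57.5 uM final), then substrate plus GAPDH/TPI/NAD/arsenate coupling system with diaphorase/resazurin was added; resorufin fluorescence (525/598 nm) was read after 20 min.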
RE007 growth inh = less growth of the S. pombe RE007 Vpr strain; AID 651644; 360,000 compounds, 0.21% hits; Potency, µM (top dose mostly 92.2 µM), usual class: inhibitors; S. pombe RE007 Vpr strain, BacTiter-Glo ATP luminescence, 24 h; active = well fitted falling curve with a large enough effect; inconclusive = small, poorly fitted or top-dose-only effect; inactive = no such curve, though single readings can be large or run the other way; also: nearly all actives have a fitted effect of over 50% in size
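Fission yeast RE007 carrying one integrated HIV-1 vpr copy, seeded at OD 0.01 in PMG+AL medium with 23 nL pinned compound. Grown 24 h at 30 degrees; viability read by BacTiter-Glo luminescence after 5 min.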
AmpC inh no detg = AmpC beta-lactamase inhibition without detergent; 330,000 compounds, 0.52% hits; AmpC nitrocefin hydrolysis, absorbance 480 nm, 0.0001% Triton; AID 485341; Potency, µM (highest dose often 57.1 µM), hits mostly inhibitors; P00811; also: nearly all actives have a fitted effect of over 20% in size
Target sequence (P00811 whole entry, looked up): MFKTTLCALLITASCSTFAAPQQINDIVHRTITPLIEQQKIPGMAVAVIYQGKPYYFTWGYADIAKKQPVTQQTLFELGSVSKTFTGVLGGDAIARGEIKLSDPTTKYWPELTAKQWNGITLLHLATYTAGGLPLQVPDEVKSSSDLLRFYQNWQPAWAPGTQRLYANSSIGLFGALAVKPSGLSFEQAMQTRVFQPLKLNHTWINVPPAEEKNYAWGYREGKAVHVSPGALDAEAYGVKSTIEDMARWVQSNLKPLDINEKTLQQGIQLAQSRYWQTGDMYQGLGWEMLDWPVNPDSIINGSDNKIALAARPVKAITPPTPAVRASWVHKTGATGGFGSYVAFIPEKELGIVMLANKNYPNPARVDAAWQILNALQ
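AmpC (5.3 nM in the dispensed reagent) in 20 mM phosphate pH 7.0 with 0.01% (detergent screen) or 0.0001% Triton X-100 was preincubated with compounds for 15 min at room temperature. Nitrocefin was then added from an 800 uM solution, and hydrolysis was followed at 480 nm.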
AmpC detergent = blocks E. coli AmpC beta-lactamase in detergent assay; AmpC hydrolysis of nitrocefin, absorbance 480 nm, 0.01% Triton; Potency, µM (top dose mostly 114 µM), actives largely listed as inhibitors; 370,000 compounds, 0.041% hits; also: nearly all actives have a fitted effect of over 25% in size
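AmpC (5.3 nM in the dispensed reagent) in 20 mM phosphate pH 7.0 with 0.01% (detergent screen) or 0.0001% Triton X-100 was preincubated with compounds for 15 min at room temperature. Nitrocefin was then added from an 800 uM solution, and hydrolysis was followed at 480 nm.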
Large screens that a line does not name were inactive; ! = a repeat was not active. This is a sample that favours compounds with a hit; in the whole collection about 3.4% have one here. Unless noted, calls follow the shape of the dose curve; as a rule, active = well fitted curve in the direction sought with a large enough effect; inconclusive = small, poorly fitted or top-dose-only effect, or another doubt; inactive = no such curve, though single readings can be large; an effect the other way counts as inactive or inconclusive.

Nc1ccc2c(c1)C(=O)c1ccccc1-2	none (no result: Sm TGR inh, Giardia FBPA inh, AmpC inh no detg, AmpC detergent)
CC(C)(C)c1ccc(C(=O)CCCSC2=C(C#N)C(c3ccco3)C3=C(CCCC3=O)N2)cc1 (centres undefined)	Sm TGR inh 39.8µM
CCOC(=O)[C@H]1[C@H]2COc3cc(OC)ccc3[C@@H]2N2C(=O)CN(Cc3ccco3)C(=O)[C@@]12C	Sm TGR inh 18µM (no result: Giardia FBPA inh)
COCCOC(=O)c1[nH]c2c(c1C)C(=O)C(C(=O)OC)C(C)C2 (centres undefined)	Giardia FBPA inh inconclusive
O=C(c1ccco1)N1CCN(C(=O)C2Cc3ccccc3CN2S(=O)(=O)c2ccc(F)cc2)CC1 (centres undefined)	Sm TGR inh 50µM
COC/C=C/C1=CC2=CC(=O)C(C)(OC(=O)c3cnc4ccccc4n3)C(=O)C2=CN1c1ccccc1 (centres undefined)	Sm TGR inh 22µM, Giardia FBPA inh inconclusive
CCOc1cccc(C(=O)NC(=S)Nc2ccccc2)c1	Sm TGR inh 39.8µM
Cc1cc(C)cc(NC(=O)CSc2ccc(-c3ccco3)nn2)c1	Sm TGR inh 22µM
CSCC[C@H](NC(=O)c1cc([N+](=O)[O-])ccc1Cl)c1nc2ccccc2[nH]1	AmpC detergent inconclusive
OCCN1CCN(C(c2cccs2)c2ccc3cccnc3c2O)CC1 (centres undefined)	Sm TGR inh 0.316µM, Giardia FBPA inh inconclusive (no result: RE007 growth inh)
CCOC(=O)[C@H]1[C@H]2COc3ccc(OC)cc3[C@@H]2N2C(=O)CN(Cc3ccco3)C(=O)[C@@]12C	Sm TGR inh inconclusive (no result: Giardia FBPA inh)
CCOc1ccc(NS(=O)(=O)c2ccc(NS(=O)(=O)c3cccs3)cc2)cc1	none
COc1ccc([C@]23Cc4cc(OC)c(OC)cc4C(O2)C2=C(CCCC2=O)O3)cc1	Sm TGR inh 3.5µM, Giardia FBPA inh inconclusive (no result: RE007 growth inh)
O=c1ccc2cc3c4c(c2o1)CCCN4CCC3	Sm TGR inh 50µM
CCCCN(C(=O)CCn1c(=O)oc2ccccc21)c1ccccc1	Sm TGR inh 25µM!
COc1ccc(CNC(=O)C(c2cccs2)N(Cc2ccco2)C(=O)Cc2cccs2)cc1 (centres undefined)	Sm TGR inh 28.2µM
O=C(c1ccco1)N1CCN(C(=S)Nc2ccc(F)c(Cl)c2)CC1	none (no result: Giardia FBPA inh)
Cc1cccc(C(=O)OCC(=O)N2CCCCCC2)c1	none (no result: Giardia FBPA inh)
Cc1ccc(OCC(=O)Nc2ccccc2C(=O)N2CCCCC2)cc1	none (no result: Giardia FBPA inh)
COC(=O)c1c(NC(=O)COC(=O)c2ccc(NC(=O)CC#N)cc2)sc2c1CCCCC2	AmpC inh no detg 32µM
CC(=O)Nc1ccc(C(=O)NCCN2CCOCC2)cc1	none
NS(=O)(=O)c1ccc(CCNC(=O)C2Cc3ccccc3CN2C(=O)c2ccco2)cc1 (centres undefined)	none
CCCn1cnc2c(SCc3ccc(Cl)cc3)nc(N)nc21	none (no result: Sm TGR inh, Giardia FBPA inh, AmpC inh no detg, AmpC detergent)
CC(OC(=O)/C(C#N)=C/c1ccc(N(C)C)cc1)C(=O)N(C)Cc1ccccc1 (centres undefined)	none (no result: Giardia FBPA inh)
CC(C)CC(OC(=O)c1cccs1)C(=O)NCc1ccco1 (centres undefined)	Sm TGR inh 39.8µM
CNC(=O)CSc1nnc(-c2ccco2)n1-c1ccccc1OC	Sm TGR inh 79µM
COC(C(=O)NNC(=O)Cc1ccc(Cl)cc1)c1ccccc1 (centres undefined)	none
O=C(O)c1cccc(NC(=S)NC(=O)c2ccc3ccccc3c2)c1	Sm TGR inh 25.1µM
CCOC(=O)C1(Cc2ccccc2Cl)CCN(C(=O)CN2CCOC2=O)CC1	none
O=C(NC(=S)NNC(=O)c1cccs1)c1ccccc1	Sm TGR inh 50.1µM (no result: Giardia FBPA inh)
COc1ccc(-n2c(CCC(=O)O)ccc2-c2ccccc2)cc1	Sm TGR inh 40µM!
COC(=O)C(NC(C)=O)(Nc1sc2c(c1C(N)=O)CCCC2)C(F)(F)F (centres undefined)	Sm TGR inh inconclusive, AmpC detergent inconclusive
CC(=O)c1ccc(NC(=S)Nc2cccc(Cl)c2C)cc1	Sm TGR inh 35.5µM
Cc1ccc(N2C(=O)CSCC2=O)cc1	AmpC detergent inconclusive
CC(C)CCn1c(=O)c2ccccc2n2c(CN3CCCC3)nnc12	none
COc1ccc(C2=NCCn3nc4cc([N+](=O)[O-])ccc4c32)cc1	Sm TGR inh 25µM (no result: Giardia FBPA inh)
C/C(=N\N1C(=O)c2ccccc2C1=O)c1cccc([N+](=O)[O-])c1	AmpC detergent inconclusive

High-throughput results (PubChem BioAssay)
